Assay results published in the supplement of paper PMC6555819.

System: PPARa:RXRa (NR concentration 270 nM, RXRa partner concentration 90 nM)
Assay: PBM binding z-score (relative to random genomic background probes); higher = stronger binding; sequences stand for … in GC…GCGATTGACAGCGTAGAATGAAGG
Description: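 Protein-binding microarray (Agilent 4x180K custom design, double-stranded 60-nt probes: 5' GC cap, 34-nt variable region, 24-nt constant primer region; full probe sequence given). Purified or IVT nuclear receptor:RXRα heterodimers (3:1 NR:RXRα, mostly 270:90 nM) or homodimers were incubated for 1 h in PBS with 2% milk and no ligand, then detected with Alexa488 antibodies. Fluorescence from o1-orientation probes (~5 replicates averaged) was converted to z-scores against 500 random hg19 background probes. Variable regions are seed direct-repeat (DR0–DR5) sites, all their single-nucleotide variants and half-site ablations.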

How did the PBM binding z-score turn out when AGTCAAAGTTTATCTAGGTAACGTAAGATATGCT was run?
The PBM binding z-score was 2.17.

How did the PBM binding z-score turn out when AGAATGAGGTCACCAAAGATCAGGGAAACGCTTG was run?
Its PBM binding z-score is 6.33.

For CGAACGAGGTCAAAGGACAGTGAAAGGCGACGTA, which PBM binding z-score is on record?
The PBM binding z-score was 6.37.

For AGAATGAGGTTACTAAAGATCAGGGAAACGCTTG, which PBM binding z-score is on record?
Its PBM binding z-score is 2.5.

AATACAGGGTAACTAGGCCAGAGTAGGTACGAAT was tested. Which PBM binding z-score did it give?
The PBM binding z-score was 2.01.

For ATATGTAGTTTATCGGGTCATTCAGTTTGCGCAT, which PBM binding z-score is on record?
The PBM binding z-score was 3.2.

How did the PBM binding z-score turn out when CCTTACGGGTCAAGGTTATAGCCCGGGTGGTACG was run?
The PBM binding z-score was 4.97.

With ATCGAAAGGTCGACCAGGTGAGTATACACCGTTT as the sequence, how does the PBM binding z-score read?
Its PBM binding z-score is 4.53.

With TAGCCTAGGTCACATCGGGCCAGTATACGCTATA as the sequence, how does the PBM binding z-score read?
Its PBM binding z-score is 3.16.

ATCGAAAGGTCGACGCGGTGAGTATACACCGTTT was tested. Which PBM binding z-score did it give?
The PBM binding z-score was 3.97.

CGTCCAAGGTCGAAGGTCAGTGAAGAGATGACGG was tested. Which PBM binding z-score did it give?
Its PBM binding z-score is 4.7.

CGTCCGAGGTCATAGGAGGTCAGTGAAGACAGAT was tested. Which PBM binding z-score did it give?
The PBM binding z-score was 6.37.

How did the PBM binding z-score turn out when CATACAGGGTCGGCTAGGCCAGAGTAGGGACGGC was run?
The PBM binding z-score was 0.514.

For TCTTGTAGGTCAATAGAGGTTAAGAAAGTGCGCT, which PBM binding z-score is on record?
The PBM binding z-score was 5.13.

Which PBM binding z-score does the source give for CGAACTAGGTCGCCAGGACAGTGAAGAGGTTGGA here?
The PBM binding z-score was 2.09.

For CGTCCAAGGTCAAGGTCAATGAAAGAGACTCGAA, which PBM binding z-score is on record?
Its PBM binding z-score is 6.

For CAAAATAGGTCAAAGGTCAAAGTCGAGCCAACCA, which PBM binding z-score is on record?
Its PBM binding z-score is 7.93.

Which PBM binding z-score does the source give for TCTCGGAGGACACCAAAGGTCAGAGCTCGACATC here?
Its PBM binding z-score is 3.65.

CGAACTAGGTCATTGACAGGACAGTGGATAGTAA was tested. Which PBM binding z-score did it give?
The PBM binding z-score was 4.75.

How did the PBM binding z-score turn out when CGTCCAAGGTCATATGAGGTCAGTGAAGACAGAT was run?
The PBM binding z-score was 5.65.

With CCTACTGGGCCACGAAAGGCCATTGATTCAGTGA as the sequence, how does the PBM binding z-score read?
Its PBM binding z-score is 0.948.

CGTCCAAGGACAATGCTAGGTCAGTGAAAGCATT was tested. Which PBM binding z-score did it give?
The PBM binding z-score was 0.16.

CGTCAAACTTCAACTAAGGTAACGTAAAGCACGC was tested. Which PBM binding z-score did it give?
The PBM binding z-score was 0.493.

For AATACAGGGTGACTAGGCCAGAGTAGGTACGAAT, which PBM binding z-score is on record?
The PBM binding z-score was 1.7.

With TATAAAGGGTCAAAGGCCAGAGTACGAATGTCGA as the sequence, how does the PBM binding z-score read?
Its PBM binding z-score is 6.43.

Which PBM binding z-score does the source give for AGAATGAGGTCAAGATCAGGGAAACAGAATACAT here?
The PBM binding z-score was 6.42.

How did the PBM binding z-score turn out when CTATGTAGGTTACGGGGGTCATTCAGTTTGAAAG was run?
Its PBM binding z-score is 6.13.

For CAAACCAGGTCAAGAGGTCAAAGTCCGCTTCCCG, which PBM binding z-score is on record?
The PBM binding z-score was 6.68.

For ATATGTAGGTTAGCTGAGGTCATTCAGACTAGGC, which PBM binding z-score is on record?
The PBM binding z-score was 4.55.

For CCGAGAAGGTTACGAGGGGGCATTCAGTGCGAAT, which PBM binding z-score is on record?
Its PBM binding z-score is 4.3.

With GCTGCTAGGTCAACTGATGGTCATCTAAAGCTCG as the sequence, how does the PBM binding z-score read?
The PBM binding z-score was 3.75.

GCTTAAGGGTCAAAGGTTATAGCATGAATAGAAT was tested. Which PBM binding z-score did it give?
Its PBM binding z-score is 7.18.

With CTATGTAGGTTAGGGGGGTCATTCAGTTTGAAAG as the sequence, how does the PBM binding z-score read?
Its PBM binding z-score is 5.95.

How did the PBM binding z-score turn out when GGAACGAGGTCAAGTTGATAGCAGAGTTTGATGG was run?
The PBM binding z-score was 6.38.

TGAATGAGGTTAAATATCAGGGAACGTGGCGTCG was tested. Which PBM binding z-score did it give?
Its PBM binding z-score is 3.72.

ACTTACGGGTCAACGAGGTCATAGCACGCGTATA was tested. Which PBM binding z-score did it give?
The PBM binding z-score was 6.12.

Which PBM binding z-score does the source give for TCTAGTTGGTCACGGAGGTCCCACACGACGGGTA here?
The PBM binding z-score was 0.66.

TAGCCTAGGTCATTCAGGGGCCAGCATAGAAAGC was tested. Which PBM binding z-score did it give?
The PBM binding z-score was 3.89.

CTACCAAGGTCAACAAGGTCGTTGATTACTATTC was tested. Which PBM binding z-score did it give?
Its PBM binding z-score is 6.16.

For AGTCAAAGTTCATCTAGGTCACGTAAGATATGCT, which PBM binding z-score is on record?
The PBM binding z-score was 5.68.
